From PubChem BioAssay (Tox21)
Values without a mark were called inactive. Records with an inconclusive call do not appear. A call without a number means that no potency is given here. Active and inactive are the calls of the source. Unless noted, the call rests on the fitted dose curve; in most records, active means well fitted curve in the direction sought with a large enough effect in the repeat runs; inconclusive means weak or mixed curves; inactive means no such curve, though single readings can be large; an effect the other way counts as inactive or inconclusive.

Tests used:
[1] = target: Estrogen receptor beta (Homo sapiens) (UniProt Q92731); test: qHTS assay to identify small molecule antagonists of the estrogen receptor beta (ER-beta) signaling pathway (AID 1259378; active means well fitted inhibition curve with a large enough effect in the signal ratio in the repeat runs, not every such curve was filed as active; the % refers to the signal ratio)
Estrogen receptor beta (Homo sapiens), sequence (Q92731 whole entry, looked up): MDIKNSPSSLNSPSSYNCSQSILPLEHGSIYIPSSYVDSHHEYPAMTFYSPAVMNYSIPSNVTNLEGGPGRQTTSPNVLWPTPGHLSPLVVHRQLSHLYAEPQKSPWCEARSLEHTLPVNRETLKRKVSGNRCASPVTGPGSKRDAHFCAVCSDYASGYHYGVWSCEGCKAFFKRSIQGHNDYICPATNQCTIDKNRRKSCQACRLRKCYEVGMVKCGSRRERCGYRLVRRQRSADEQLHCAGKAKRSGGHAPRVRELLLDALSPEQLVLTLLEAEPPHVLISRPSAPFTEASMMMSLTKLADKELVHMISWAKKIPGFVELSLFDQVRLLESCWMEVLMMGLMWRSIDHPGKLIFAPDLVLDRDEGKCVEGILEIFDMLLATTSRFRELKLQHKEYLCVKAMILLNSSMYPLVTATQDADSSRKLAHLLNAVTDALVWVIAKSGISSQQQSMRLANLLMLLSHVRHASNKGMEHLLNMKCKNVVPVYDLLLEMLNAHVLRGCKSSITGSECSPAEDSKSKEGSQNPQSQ
In short: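 ER-beta-UAS-bla HEK293T (GripTite) cells in 2% charcoal-stripped FBS medium were preincubated 6 hr at 37C, dosed with compound, then stimulated with 1 nM E2 (final) for 16 hr; beta-lactamase reporter read by B/G FRET fluorescence after 2 hr substrate loading.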

[2] = qHTS assay to identify small molecule agonists of the androgen receptor (AR) signaling pathway in the presence of an antagonist - cell viability counter screen (AID 1259379);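 further: MDA-kb2 human breast cancer cells carrying an MMTV luciferase reporter; series mostly up to about 92 µM; nearly all actives have a fitted effect of over 25% in size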
In short: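 Cells: MDA-kb2 (MMTV-luc, AR and GR elements), 3,000/well, 5 hr settle. Added: nilutamide 3.0uM final, then compounds (15 conc.). Incubation: 16 hr, 37C, no CO2. Read-out: CellTiter-Fluor, 1 hr, fluorescence.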

[3] = target: Androgen receptor (Homo sapiens) (UniProt P10275); test: qHTS assay to identify small molecule agonists of the androgen receptor (AR) signaling pathway in the presence of an antagonist (AID 1259381; calls by dose curve; further: nearly all actives have a fitted effect of over 15% in size)
Androgen receptor (Homo sapiens), sequence (P10275 whole entry, looked up): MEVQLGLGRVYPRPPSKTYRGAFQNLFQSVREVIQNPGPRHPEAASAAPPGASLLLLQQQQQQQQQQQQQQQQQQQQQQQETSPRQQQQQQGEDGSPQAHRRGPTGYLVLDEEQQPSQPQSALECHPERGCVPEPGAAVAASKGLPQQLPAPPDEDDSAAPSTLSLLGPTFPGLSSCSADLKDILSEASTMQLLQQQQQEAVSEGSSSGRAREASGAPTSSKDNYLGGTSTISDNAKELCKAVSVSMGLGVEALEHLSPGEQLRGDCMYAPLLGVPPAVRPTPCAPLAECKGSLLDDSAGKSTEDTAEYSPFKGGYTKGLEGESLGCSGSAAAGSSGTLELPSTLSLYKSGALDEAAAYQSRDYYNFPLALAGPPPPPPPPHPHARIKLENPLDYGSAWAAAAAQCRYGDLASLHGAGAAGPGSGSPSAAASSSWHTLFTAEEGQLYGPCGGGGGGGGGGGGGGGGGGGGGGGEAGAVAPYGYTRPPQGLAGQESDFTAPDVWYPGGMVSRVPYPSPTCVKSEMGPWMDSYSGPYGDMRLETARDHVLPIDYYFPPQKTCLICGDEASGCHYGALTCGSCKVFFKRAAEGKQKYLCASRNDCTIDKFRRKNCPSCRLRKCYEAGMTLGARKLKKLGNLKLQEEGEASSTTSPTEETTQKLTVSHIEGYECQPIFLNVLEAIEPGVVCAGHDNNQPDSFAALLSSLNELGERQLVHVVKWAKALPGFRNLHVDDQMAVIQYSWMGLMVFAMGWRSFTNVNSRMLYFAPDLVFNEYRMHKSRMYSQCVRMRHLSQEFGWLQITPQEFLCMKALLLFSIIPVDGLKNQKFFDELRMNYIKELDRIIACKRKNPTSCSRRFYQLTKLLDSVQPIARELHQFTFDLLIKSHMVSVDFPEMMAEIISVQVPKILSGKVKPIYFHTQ
In short: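 MDA-kb2 cells, 3,000/well, rested 5hr at 37C/0% CO2 → nilutamide 3.0uM final or buffer → compounds, 15 conc. → 16hr at 37C → ONE-Glo, 30min RT → luminescence.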

[4] = qHTS assay to identify small molecule antagonists of the estrogen receptor beta (ER-beta) signaling pathway - cell viability counter screen (AID 1259382); further: series mostly up to about 92 µM; nearly all actives have a fitted effect of over 55% in size
In short: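 Cells: ER-beta-UAS-bla HEK293T, 2,000/well, 2% CS-FBS, 6 hr settle. Cpd + E2 (1nM final), 16 hr, 37C/5% CO2. Bla FRET substrate 2 hr RT, then CellTiter-Glo 30 min RT, luminescence.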

[5] = target: Estrogen receptor (Homo sapiens) (UniProt P03372); test: qHTS assay to identify small molecule agonists of the estrogen receptor alpha (ER-alpha) signaling pathway in the presence of an antagonist (AID 1259383; calls by dose curve; further: top concentration of the series differs between compounds; nearly all actives have a fitted effect of over 15% in size)
Estrogen receptor (Homo sapiens), sequence (P03372 whole entry, looked up): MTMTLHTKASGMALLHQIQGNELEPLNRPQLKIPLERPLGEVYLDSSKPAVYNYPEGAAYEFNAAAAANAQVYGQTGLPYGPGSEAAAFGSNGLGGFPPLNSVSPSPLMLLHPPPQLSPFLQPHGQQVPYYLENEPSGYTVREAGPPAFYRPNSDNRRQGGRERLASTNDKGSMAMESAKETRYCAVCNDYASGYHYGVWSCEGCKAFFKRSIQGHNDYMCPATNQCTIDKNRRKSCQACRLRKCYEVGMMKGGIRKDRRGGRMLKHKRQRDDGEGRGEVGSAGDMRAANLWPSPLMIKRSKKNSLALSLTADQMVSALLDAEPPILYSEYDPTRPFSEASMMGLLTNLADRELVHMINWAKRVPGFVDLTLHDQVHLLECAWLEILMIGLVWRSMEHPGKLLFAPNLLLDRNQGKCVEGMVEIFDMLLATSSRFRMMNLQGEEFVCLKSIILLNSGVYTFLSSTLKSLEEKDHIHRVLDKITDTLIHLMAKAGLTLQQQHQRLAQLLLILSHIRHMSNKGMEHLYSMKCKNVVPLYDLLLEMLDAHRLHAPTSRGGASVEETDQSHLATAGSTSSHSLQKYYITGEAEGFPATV
In short: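 VM7Luc4E2, endog. ER-alpha + 4×ERE-luc; charcoal-stripped FBS, phenol red-free, 5 d; 24hr plating; +10.0nM ICI-182,780 (final); cpds 15 conc, 22hr, 37C/5% CO2; ONE-Glo luminescence.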

[6] = qHTS assay to identify small molecule agonists or antagonists of the thyroid stimulating hormone receptor (TSHR) signaling pathway - wild type cell line counter screen (AID 1259384; calls by dose curve)
In short: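 Wild-type HEK293 cells were plated 18 h at 37 C/5% CO2, pin-dosed with compound plus Ro20-1724 medium, held 30 min at room temperature, then given cAMP-d2 and anti-cAMP-cryptate; fluorescence was read after 1 h. Fifteen concentrations, triplicate.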

[7] = target: Thyrotropin receptor (Homo sapiens) (UniProt P16473); test: qHTS assay to identify small molecule antagonists of the thyroid stimulating hormone receptor (TSHR) signaling pathway (AID 1259385; calls by dose curve; further: nearly all actives have a fitted effect of over 20% in size)
Thyrotropin receptor (Homo sapiens), sequence (P16473 whole entry, looked up): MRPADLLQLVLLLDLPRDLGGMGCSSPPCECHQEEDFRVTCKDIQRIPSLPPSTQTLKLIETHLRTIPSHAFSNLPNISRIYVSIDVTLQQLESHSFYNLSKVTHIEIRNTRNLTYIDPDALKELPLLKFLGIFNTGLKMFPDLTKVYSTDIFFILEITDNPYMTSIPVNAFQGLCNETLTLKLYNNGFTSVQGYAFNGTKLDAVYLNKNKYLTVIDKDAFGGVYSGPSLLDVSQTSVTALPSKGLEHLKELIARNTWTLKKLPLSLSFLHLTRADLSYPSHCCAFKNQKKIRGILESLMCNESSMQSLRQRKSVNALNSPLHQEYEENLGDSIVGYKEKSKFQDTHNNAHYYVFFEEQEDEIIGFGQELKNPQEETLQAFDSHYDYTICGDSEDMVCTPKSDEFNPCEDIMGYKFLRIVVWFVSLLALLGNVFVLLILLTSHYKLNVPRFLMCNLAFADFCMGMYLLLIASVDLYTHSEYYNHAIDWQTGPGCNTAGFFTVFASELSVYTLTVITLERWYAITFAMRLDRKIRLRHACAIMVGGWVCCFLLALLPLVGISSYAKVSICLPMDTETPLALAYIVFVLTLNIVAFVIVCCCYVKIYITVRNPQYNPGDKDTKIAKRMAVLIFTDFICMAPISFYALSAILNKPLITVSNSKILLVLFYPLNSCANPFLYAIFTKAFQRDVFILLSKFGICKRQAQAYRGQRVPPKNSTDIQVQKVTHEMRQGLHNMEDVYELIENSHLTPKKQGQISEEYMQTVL
In short: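 TSHR-HEK293 cells were plated and held 18 h at 37C/5% CO2, then given compound plus Ro20-1724 and stimulated with TSH at 1.5 ng/mL final. After 30 min at room temperature, cAMP was detected with cAMP-d2/anti-cAMP-cryptate (1 h) by fluorescence.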

[8] = qHTS assay to identify small molecule agonists of the estrogen receptor alpha (ER-alpha) signaling pathway in the presence of an antagonist - cell viability counter screen (AID 1259386);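 further: series mostly up to about 92 µM; cells exposed to compounds for 22 h at 37 °C before the viability read; nearly all actives have a fitted effect of over 30% in size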
In short: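 VM7Luc4E2, stripped-serum pre-culture 5 d; 24hr plating; +ICI-182,780 10.0nM final; cpds 15 conc, 22hr, 37C/5% CO2; CellTiter-Fluor added at 21hr, fluorescence 1hr later.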

[9] = target: Progesterone receptor (Homo sapiens) (UniProt P06401); test: qHTS assay to identify small molecule agonists of the progesterone receptor (PR) signaling pathway (AID 1346784; calls by dose curve; further: nearly all actives have a fitted effect of over 30% in size; further: potency means the concentration at half of the fitted maximal effect)
Progesterone receptor (Homo sapiens), sequence (P06401 whole entry, looked up): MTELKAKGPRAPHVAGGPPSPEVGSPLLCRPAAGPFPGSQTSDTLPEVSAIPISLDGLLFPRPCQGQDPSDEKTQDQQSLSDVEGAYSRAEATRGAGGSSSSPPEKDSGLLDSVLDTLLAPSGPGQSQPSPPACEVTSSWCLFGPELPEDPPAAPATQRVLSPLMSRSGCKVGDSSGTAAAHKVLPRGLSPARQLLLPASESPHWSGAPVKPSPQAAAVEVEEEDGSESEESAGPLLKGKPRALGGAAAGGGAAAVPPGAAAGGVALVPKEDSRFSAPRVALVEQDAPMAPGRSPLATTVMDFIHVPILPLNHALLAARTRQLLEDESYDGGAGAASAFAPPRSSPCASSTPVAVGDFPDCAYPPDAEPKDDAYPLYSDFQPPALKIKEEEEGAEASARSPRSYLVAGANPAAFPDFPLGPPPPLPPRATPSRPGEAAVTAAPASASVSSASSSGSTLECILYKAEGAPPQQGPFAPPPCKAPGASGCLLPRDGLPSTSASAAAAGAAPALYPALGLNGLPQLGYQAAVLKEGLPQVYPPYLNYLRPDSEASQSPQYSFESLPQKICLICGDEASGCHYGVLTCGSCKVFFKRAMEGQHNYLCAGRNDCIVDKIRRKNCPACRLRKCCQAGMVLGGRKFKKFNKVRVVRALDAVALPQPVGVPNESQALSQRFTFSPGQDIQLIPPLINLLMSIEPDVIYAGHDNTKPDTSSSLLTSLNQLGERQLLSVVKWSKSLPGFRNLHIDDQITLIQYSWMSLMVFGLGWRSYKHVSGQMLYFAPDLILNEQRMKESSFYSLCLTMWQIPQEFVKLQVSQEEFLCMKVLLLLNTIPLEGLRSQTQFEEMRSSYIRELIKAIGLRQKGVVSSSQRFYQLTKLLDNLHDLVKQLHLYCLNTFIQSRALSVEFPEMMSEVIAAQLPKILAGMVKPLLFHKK
In short: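 The screen uses PR-UAS-bla HEK 293T cells in charcoal-stripped serum (2%). Compounds are applied for 16 hr at 37C after a 6 hr pre-incubation, and reporter activity is detected with a FRET beta-lactamase substrate after 2 hr at room temperature.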

[10] = qHTS assay to identify small molecule agonists of the estrogen receptor beta (ER-beta) signaling pathway - cell viability counter screen (AID 1259380); further: nearly all actives have a fitted effect of over 30% in size
In short: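 HEK293T ER-beta-UAS-bla; 2% CS-FBS; 6 hr pre-plate, 16 hr cpd at 37C/5% CO2; LiveBLAzer read first, then CellTiter-Glo 30 min RT, luminescence.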

| Structure (SMILES) | Potency [1] | Potency [2] | Potency [3] | outcome [4] | outcome [5] | outcome [6] | outcome [7] | Potency [8] | Potency [9] | Potency [10] |
| --- | --- | --- | --- | --- | --- | --- | --- | --- | --- | --- |
| O=[N+]([O-])c1cncn1CCN1CCOCC1 | inactive | inactive | inactive | inactive | inactive | inactive | inactive | inactive | inactive |  |
| CC(C)NNC(=O)c1ccncc1 |  | inactive | inactive | inactive |  | inactive | inactive | inactive | inactive | inactive |
| CCCc1ncc(C[n+]2ccccc2C)c(N)n1 | inactive | inactive |  | inactive |  |  |  | inactive | inactive | inactive |
| COc1ccc2cc1Oc1cc3c(cc1OC)CC[N+](C)(C)[C@H]3Cc1ccc(cc1)Oc1c(OC)c(OC)cc3c1[C@@H](C2)[N+](C)(C)CC3 |  | inactive |  | inactive | inactive | inactive | inactive | inactive |  | inactive |
| CC(C)(C)c1ccc(-c2ccc(C(C)(C)C)cc2)cc1 |  | inactive | inactive | inactive | inactive | inactive | inactive | inactive | inactive | inactive |
| C[N+]1(C)[C@@H]2CC(OC(=O)[C@H](CO)c3ccccc3)C[C@H]1[C@@H]1O[C@@H]12 (stereo not given in full) |  | inactive |  | inactive | inactive | inactive | inactive | inactive |  | inactive |
| O=C(O)CCCC[P+](c1ccccc1)(c1ccccc1)c1ccccc1 |  | inactive |  | inactive | inactive | inactive | inactive | inactive |  | inactive |
| OCCc1ccccn1 | inactive | inactive |  | inactive |  |  |  | inactive | inactive | inactive |
| Cc1cccc(C)c1NC(=O)CC12CCCN1CCC2 |  | inactive |  | inactive | inactive | inactive | inactive | inactive |  | inactive |
| Nc1ccn([C@@H]2O[C@H](CO)[C@@H](O)[C@@H]2O)c(=O)n1 |  | inactive |  | inactive | inactive |  |  | inactive | inactive | inactive |
| CCCCCCCCCCCCCCCCCCO |  | inactive |  | inactive | inactive | inactive | inactive | inactive | inactive | inactive |
| CCN(CC#N)c1cccc(C)c1 |  | inactive |  | inactive | inactive |  |  | inactive | inactive | inactive |
| c1coc(CNc2ncnc3nc[nH]c23)c1 |  | inactive |  | inactive | inactive | inactive | inactive | inactive |  | inactive |
| CN(C)C(=O)Oc1cccc([N+](C)(C)C)c1 |  | inactive |  | inactive | inactive | inactive | inactive | inactive | inactive | inactive |
| CCOC(=O)c1cnc2c(cnn2CC)c1NN=C(C)C |  | inactive |  | inactive | inactive |  |  | inactive |  | inactive |
| CO/N=C(\C(=O)N[C@@H]1C(=O)N2C(C(=O)O)=C(CSc3nc(=O)c(O)nn3C)CS[C@H]12)c1csc(N)n1 |  | inactive |  | inactive | inactive | inactive | inactive | inactive | inactive | inactive |
| C[C@H]1C[C@H]2[C@@H]3CCC4=CC(=O)C=C[C@]4(C)[C@H]3C(=O)C[C@]2(C)[C@@]1(O)C(=O)CO |  | inactive |  | inactive | inactive | inactive | inactive | inactive | inactive | inactive |
| CC[C@H]1OC(=O)[C@H](C)[C@@H](O[C@H]2C[C@@](C)(OC)[C@@H](O)[C@H](C)O2)[C@H](C)[C@@H](O[C@@H]2O[C@H](C)C[C@H](N(C)C)[C@H]2O)[C@](C)(OC)C[C@@H](C)C(=O)[C@H](C)[C@@H](O)[C@]1(C)O |  | inactive |  | inactive | inactive |  |  | inactive | inactive | inactive |
| FB(F)F |  | inactive |  | inactive | inactive | inactive | inactive | inactive | inactive | inactive |
| NC(CCC(=O)O)C(=O)O (stereo not given) |  | inactive |  | inactive | inactive | inactive | inactive | inactive | inactive | inactive |
| N[C@@H](CCC(=O)O)C(=O)O |  | inactive |  | inactive | inactive | inactive | inactive | inactive | inactive | inactive |
| C[N+]1(C)CCCC(OC(=O)C(O)(c2ccccc2)c2ccccc2)C1 (stereo not given) |  | inactive |  | inactive | inactive |  |  | inactive | 15 µM (active) | inactive |
| CCOc1ccc2nc(S(N)(=O)=O)sc2c1 |  | inactive |  | inactive | inactive |  | inactive | inactive |  | inactive |
| CN1[C@@H]2CC[C@H]1CC(OC(=O)C(O)c1ccccc1)C2 (stereo not given in full) |  | inactive |  | inactive | inactive | inactive | inactive | inactive | inactive | inactive |
| CCCCOC(=O)CCC(C)=O |  | inactive |  | inactive | inactive | inactive | inactive | inactive | inactive | inactive |
